Assay in all cases: NCI-60 one-dose screen, 48 h (100 = growth as untreated, 0 = no growth, -100 = all killed)
Experiment [1] has as its system DU-145 prostate. To be noted: 10 µM unless noted.
The subject of experiment [2] is K-562 leukemia. The note with it: 10 µM unless noted.
The subject of experiment [3] is MALME-3M melanoma. To be noted: 10 µM unless noted.
For experiment [4], the system named is MDA-MB-231 breast. The note with it: 10 µM unless noted.
Experiment [5] concerns RXF 393 renal. To be noted: 10 µM unless noted.
Experiment [6] has as its system SF-268 CNS. The note with it: 10 µM unless noted.
For experiment [7], the system named is SF-295 CNS. To be noted: 10 µM unless noted.
For experiment [8], the system named is SF-539 CNS. The note with it: 10 µM unless noted.
For experiment [9], the system named is UACC-257 melanoma. The note with it: 10 µM unless noted.
Experiment [10] has as its system M14 melanoma. To be noted: 10 µM unless noted.
For experiment [11], the system named is HCT-15 colon. To be noted: 10 µM unless noted.
In experiment [12] the test system is HT29 colon. The note with it: 10 µM unless noted.
Experiment [13] has as its system SNB-75 CNS. The note with it: 10 µM unless noted.
In experiment [14] the test system is SNB-19 CNS. The note with it: 10 µM unless noted.
Experiment [15] has as its system U251 CNS. To be noted: 10 µM unless noted.
Experiment [16] relates to PC-3 prostate. The note with it: 10 µM unless noted.
Experiment [17] has as its system UACC-62 melanoma.
In experiment [18] the test system is SK-MEL-28 melanoma. To be noted: 10 µM unless noted.
Experiment [19] deals with SK-MEL-5 melanoma. To be noted: 10 µM unless noted.
Experiment [20] has as its system LOX IMVI melanoma. The note with it: 10 µM unless noted.

“And” between values parts separate entries of the source, which are not always exact repeats. Equal values may be shown once. The panel holds about 83,000 compounds, 20% with a hit somewhere; the sample as a whole holds those more often.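 How to read the values: 0–100, growth inhibition (40 = 60% inhibited); 0, no net growth; -100 to 0, cell death (-40 = 40% of starting cells died; -100 = all dead).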 A number with no mark means an inactive call. The source made the active and inactive calls. How the source made its calls: active means growth percent below 10; inactive means the rest.

On to `O=C(Cc1ccccc1)c1ccc(O)c(Cl)c1`, for which the growth in [1] was 18.5%; in [2] it was 21.4%; in [3], 50.2%; in [4], 49.8%; in [5], 41.7%; in [6], 41.7%. For the same molecule, the growth in experiment [7] was 47.8%; in experiment [8] it was 32.9%; in experiment [9] it was 66.7%; in experiment [10], 30.1%; in [11], 13.9%; in experiment [12] it was 30.2%. In addition, the growth is 72.7% in experiment [13]; 74.8% in experiment [14]; 73% in experiment [15]; 53.2% in experiment [16]; 26.8% in experiment [17] (10 µM unless noted); 49.4% in experiment [18].

With `CC(C)NCC(O)c1ccc(O)c(O)c1` (stereo not drawn), the growth was 110% and 119% and 103% in experiment [1]; 112% and 101% in experiment [2]; 101% and 88.7% and 141% in experiment [3]; 84% and 78.9% and 85.1% in experiment [4]; 103% and 105% in experiment [5]; 102% and 106% and 86.6% in [6]. For the same molecule, the growth is 108% and 110% and 105% in experiment [7]; 95.9% and 87.7% and 85.6% in [8]; 109% and 102% in [9]; 98.1% and 96.8% and 113% in [10]; 104% and 106% and 99.5% in experiment [11]; 100% and 111% in [12]. The growth in [13] was 75.3% and 83.1% and 82.2%; in experiment [14], 101% and 89.5% and 93.5%; in experiment [15], 98.6% and 118% and 99.2%; in experiment [16], 93.8% and 95.8%; in experiment [19], 94.6% and 90.3% and 120%; in [17] (10 µM unless noted), 101% and 109% and 98.5%. Moreover, the growth in [18] was 107% and 116% and 101%.

With `c1ccc(CNCCNCc2ccccc2)cc1`, the growth in [1] is 114%; in [2], 98.1%; in experiment [3] it was 109%; in experiment [4], 118%; in [5], 104%; in experiment [6] it was 120%. For the same molecule, the growth in experiment [7] is 90.8%; in [8] it was 101%; in experiment [9], 117%; in experiment [10], 111%; in [11], 101%; in experiment [12] it was 108%. The growth in experiment [13] is 86.7%; in experiment [14], 107%; in [15] it was 96%; in [16] it was 92.4%; in experiment [17] (10 µM unless noted), 105%; in experiment [20], 110%. Moreover, the growth in experiment [18] was 108%.

For the molecule `COc1ccc2cc1Oc1ccc(cc1)C[C@H]1c3cc(c(OC)cc3CCN1C)Oc1c(OC)c(OC)cc3c1[C@H](C2)N(C)CC3`, the growth is 53.1% in experiment [1]; -75.4% (active) in experiment [2]; 16.3% in experiment [3]; 8.45% (active) in [4]; 47.2% in experiment [5]; 78.2% in experiment [6]. The growth is 71.8% in experiment [7]; -74.4% (active) in experiment [8]; 46.2% in experiment [9]; -78.8% (active) in experiment [10]; 3.41% (active) in [11]; -32.7% (active) in experiment [12]. Moreover, the growth in experiment [13] was -7.64% (active); in [14], 57.7%; in experiment [15] it was 24.2%; in experiment [16] it was 28.8%; in experiment [17] (10 µM) it was 103%; in experiment [17] (100 µM), 80.7% and 64.2%. Besides, in [20], the growth was -43.7% (active).

For the molecule `N#CC(C#N)N=Nc1ccc(Cl)cc1`, the growth in [1] is 68.2%; in [2] it was 10.2%; in experiment [3] it was 15.6%; in [4], 47.2%; in [5] it was 61.4%; in experiment [6] it was 84.9%. Moreover, the growth in experiment [7] is 94.7%; in experiment [8], 53.1%; in experiment [9], 20.8%; in [10] it was 60.1%; in experiment [11] it was 15.1%; in experiment [12], 24.7%. The growth in [13] is 72%; in experiment [14], 94.2%; in [15] it was 88.7%; in experiment [16], 54.7%; in experiment [20] it was 53.5%; in [18], 42.2%.

Values taken from PubChem BioAssay (NCI).
